Assay results published in PubChem BioAssay (Tox21).
Values joined by “and” are separate entries in the source; they are usually repeats but may differ in a detail not shown here. Equal values may be shown once. Some structures have more than one record in an assay (separate samples or runs), and their calls can disagree. Active and inactive are the calls of the source. Where a call stands in place of a potency, no number is given. Calls follow the shape of the dose curve; as a rule, active = well fitted activation curve with a large enough effect in the repeat runs; inconclusive = weak or mixed curves; inactive = flat fitted curve, though single readings scatter.

Assay: A CellTox Green Cytotoxicity Assay to monitor cytotoxicity in HepG2 cells - 0 hour (AID 1224882); also: nearly all actives have a fitted effect of over 35% in size
Details: CellTox Green fluorescence; series mostly up to 76.8 µM; cytotoxicity: at the top concentration
Procedure, shortened: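 HepG2, 600 cells/well premixed w/ CellTox Green; 5 h settle, 37 C/5% CO2; pintool cpd add (DMSO); 37 C, 40 h; fluorescence read at 0, 8, 16, 24, 32, 40 h.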
Potency is read from the fitted curve at half-maximal effect.

Row | Compound | Potency | cytotoxicity
1 | CC1=C(/C=C/C(C)=C/C=C/C(C)=C/CO)C(C)(C)CCC1 | inactive | –
2 | COC(=O)c1ccccc1O | inactive | –
3 | Oc1ccc2ccccc2c1N=Nc1ccccc1 | inactive | –
4 | C[C@@H](O)[C@H]1C(=O)N2C(C(=O)O)=C(S[C@@H]3CN[C@H](C(=O)N(C)C)C3)[C@H](C)[C@H]12 | inactive | –
5 | C=C1CC[C@H](O)CC1=C/C=C1\CCC[C@]2(C)[C@@H]([C@H](C)/C=C/[C@H](C)C(C)C)CC[C@@H]12 | inactive | –
6 | CCc1ccc(O)cc1 | inactive | –
7 | COC(=O)c1ccc(C(=O)OC)cc1 | inactive | –
8 | OCC#CCO | inactive | –
9 | CN(C)c1cccc(O)c1 | – | 1.47% (inactive)
10 | COCC(=O)O | inactive | –
11 | CC1=CC[C@H]2C[C@@H]1C2(C)C | inactive | –
12 | CC(C)(C)C1CCC(O)CC1 (centres undefined) | inactive | –
13 | O=S(=O)(O)c1cc(S(=O)(=O)O)c2c(N=Nc3ccccc3)c(O)ccc2c1 | inactive | –
14 | CC#C[C@]1(O)CC[C@H]2[C@@H]3CCC4=CC(=O)CCC4=C3[C@@H](c3ccc(N(C)C)cc3)C[C@@]21C | inactive | –
15 | S=c1nc[nH]c2nc[nH]c12 | inactive | –
16 | O=C(Cl)c1c(Cl)c(Cl)c(C(=O)Cl)c(Cl)c1Cl | inactive | –
17 | Nc1nc2ncc(CNc3ccc(C(=O)N[C@@H](CCC(=O)O)C(=O)O)cc3)nc2c(=O)[nH]1 | inactive | –
18 | CC1Cc2ccccc2N1NC(=O)c1ccc(Cl)c(S(N)(=O)=O)c1 (centres undefined) | inactive | –
19 | C=C(C)C(=O)OCC(CC)(COC(=O)C(=C)C)COC(=O)C(=C)C | inactive and 42.9 µM (active) | –
20 | CCCCCCCCCCCCOCC1CO1 (centres undefined) | inactive | –

Row | Compound | Potency | cytotoxicity
21 | CC(C)n1c(/C=C/[C@@H](O)C[C@@H](O)CC(=O)O)c(-c2ccc(F)cc2)c2ccccc21 | inactive | –
22 | NC(=O)NNc1ccccc1 | inactive | –
23 | O=C(c1cc(O)c(O)c(O)c1)c1ccc(O)c(O)c1O | inactive | –
24 | O=C(Oc1ccccc1)c1ccc(O)cc1 | inactive | –
25 | CCc1ccccc1O | inactive | –
26 | Cc1cc(O)cc(C)c1Cl | inactive | –
27 | CCOC(=O)/C=C\C(=O)OCC | inactive | –
28 | CC1=C(CC(=O)O)c2cc(F)ccc2/C1=C\c1ccc(S(C)=O)cc1 (centres undefined) | inactive | –
29 | Nc1cc(-c2ccncc2)c[nH]c1=O | inactive | –
30 | CCCCCCCCCCC=CC1CC(=O)OC1=O (centres undefined) | inactive | –
31 | C=CC(=O)OCCCCCCCC(C)C | inactive | –
32 | CCCCOCCOCCOC(=O)CCCCC(=O)OCCOCCOCCCC | inactive | –
33 | O=C(O)c1ccc([N+](=O)[O-])cc1 | inactive | –
34 | CC1(C)CC(N=C=O)CC(C)(CN=C=O)C1 (centres undefined) | inactive | –
35 | NC(=O)/N=N/C(N)=O | inactive | –
36 | CNC[C@H](O)[C@@H](O)[C@H](O)[C@H](O)CO | inactive | –
37 | CC(=O)Nc1ccc(C(=O)O)cc1 | inactive | –
38 | O=C1O[C@H](CO)[C@@H](O)[C@H](O)[C@H]1O | inactive | –
39 | C=C(C)C(=O)OCCCCCC | inactive | –
